Consider one compound from ChEMBL document CHEMBL1961873, “Compounds: GSK PKIS; Assays: Nanosyn kinase panel” (2012).

In assay [1] the target is Sphingosine kinase 1 (Homo sapiens) (UniProt Q9NYA1). To be noted: at 1 µM.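 Also: mean SPHK1 inhibition value reported from the GSK PKIS kinase panel screen.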
Assay [2] deals with T1, Sphingosine kinase 2 (Homo sapiens) (UniProt Q9NRA0).
T1 sequence (whole entry): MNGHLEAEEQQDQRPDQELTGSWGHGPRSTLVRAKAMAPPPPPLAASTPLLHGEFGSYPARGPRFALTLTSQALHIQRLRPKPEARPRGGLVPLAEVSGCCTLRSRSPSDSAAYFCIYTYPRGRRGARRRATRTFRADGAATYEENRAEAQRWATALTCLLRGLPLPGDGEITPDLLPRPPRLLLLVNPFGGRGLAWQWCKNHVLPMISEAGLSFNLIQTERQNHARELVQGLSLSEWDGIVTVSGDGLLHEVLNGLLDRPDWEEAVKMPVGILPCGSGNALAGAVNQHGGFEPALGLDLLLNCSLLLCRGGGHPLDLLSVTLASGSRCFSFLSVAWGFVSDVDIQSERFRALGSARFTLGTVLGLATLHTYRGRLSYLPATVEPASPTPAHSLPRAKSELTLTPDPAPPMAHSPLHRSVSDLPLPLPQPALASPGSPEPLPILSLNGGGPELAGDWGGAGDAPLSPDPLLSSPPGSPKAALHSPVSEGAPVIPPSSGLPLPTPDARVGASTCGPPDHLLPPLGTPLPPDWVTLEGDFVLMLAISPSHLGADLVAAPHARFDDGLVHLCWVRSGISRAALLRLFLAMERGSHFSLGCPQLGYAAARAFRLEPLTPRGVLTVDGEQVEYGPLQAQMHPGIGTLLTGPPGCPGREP
To be noted: at 0.1 µM.

The target of assay [3] is T1, Sphingosine kinase 2 (Homo sapiens). Conditions: at 1 µM.
Assay [4] concerns the target Casein kinase II subunit alpha (Homo sapiens) (UniProt P68400). To be noted: at 0.1 µM.
Assay [5] shares this target. To be noted: at 1 µM.
Assay [6] addresses T2, Inhibitor of nuclear factor kappa-B kinase subunit alpha (Homo sapiens) (UniProt O15111).
T2 sequence (whole entry): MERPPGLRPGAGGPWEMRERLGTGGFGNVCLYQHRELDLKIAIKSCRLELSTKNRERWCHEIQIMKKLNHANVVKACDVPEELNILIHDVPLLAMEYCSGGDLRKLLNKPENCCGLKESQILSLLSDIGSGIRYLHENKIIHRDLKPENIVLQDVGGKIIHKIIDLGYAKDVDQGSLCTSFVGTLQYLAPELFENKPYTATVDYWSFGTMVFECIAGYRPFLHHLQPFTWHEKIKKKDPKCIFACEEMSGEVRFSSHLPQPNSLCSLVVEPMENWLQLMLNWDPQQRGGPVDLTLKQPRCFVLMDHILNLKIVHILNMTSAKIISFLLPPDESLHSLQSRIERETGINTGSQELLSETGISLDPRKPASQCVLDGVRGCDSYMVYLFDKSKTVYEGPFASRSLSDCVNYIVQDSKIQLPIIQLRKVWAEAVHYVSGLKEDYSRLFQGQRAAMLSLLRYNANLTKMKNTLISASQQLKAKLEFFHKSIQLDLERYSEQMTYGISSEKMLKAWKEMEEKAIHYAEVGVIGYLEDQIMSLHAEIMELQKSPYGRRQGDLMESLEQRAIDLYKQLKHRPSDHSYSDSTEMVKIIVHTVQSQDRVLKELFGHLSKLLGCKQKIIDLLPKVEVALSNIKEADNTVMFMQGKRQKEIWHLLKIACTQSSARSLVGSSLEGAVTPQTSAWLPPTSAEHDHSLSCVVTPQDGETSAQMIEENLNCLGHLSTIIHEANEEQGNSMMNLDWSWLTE
To be noted: at 0.1 µM.

In assay [7] the target is T2, Inhibitor of nuclear factor kappa-B kinase subunit alpha (Homo sapiens). To be noted: at 1 µM.
For assay [8], the target named is T3, Inhibitor of nuclear factor kappa-B kinase subunit beta (Homo sapiens) (UniProt O14920).
T3 sequence (whole entry): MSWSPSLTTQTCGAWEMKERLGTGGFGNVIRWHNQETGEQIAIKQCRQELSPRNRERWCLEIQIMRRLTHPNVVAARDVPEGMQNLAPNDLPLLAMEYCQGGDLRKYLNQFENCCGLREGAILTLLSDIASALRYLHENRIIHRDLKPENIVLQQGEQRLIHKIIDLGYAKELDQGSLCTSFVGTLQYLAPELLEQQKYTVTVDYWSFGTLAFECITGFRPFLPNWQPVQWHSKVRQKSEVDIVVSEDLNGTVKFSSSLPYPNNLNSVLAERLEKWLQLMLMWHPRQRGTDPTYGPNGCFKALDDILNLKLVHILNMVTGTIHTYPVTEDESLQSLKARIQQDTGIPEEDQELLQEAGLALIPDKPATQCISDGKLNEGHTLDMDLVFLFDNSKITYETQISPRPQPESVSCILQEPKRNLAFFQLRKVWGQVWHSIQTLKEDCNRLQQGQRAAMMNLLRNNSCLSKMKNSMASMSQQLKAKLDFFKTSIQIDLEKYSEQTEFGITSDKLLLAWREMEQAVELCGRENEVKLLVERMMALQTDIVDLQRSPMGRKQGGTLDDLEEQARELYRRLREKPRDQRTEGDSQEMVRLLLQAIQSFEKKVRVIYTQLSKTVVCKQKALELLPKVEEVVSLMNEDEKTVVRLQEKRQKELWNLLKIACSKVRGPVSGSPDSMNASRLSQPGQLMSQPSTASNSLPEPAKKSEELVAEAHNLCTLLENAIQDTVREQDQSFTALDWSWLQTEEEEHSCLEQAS
Conditions: at 0.1 µM.

The target of assay [9] is T3, Inhibitor of nuclear factor kappa-B kinase subunit beta (Homo sapiens). Conditions: at 1 µM.
For assay [10], the target named is T4, Inhibitor of nuclear factor kappa-B kinase subunit epsilon (Homo sapiens) (UniProt Q14164).
T4 sequence (whole entry): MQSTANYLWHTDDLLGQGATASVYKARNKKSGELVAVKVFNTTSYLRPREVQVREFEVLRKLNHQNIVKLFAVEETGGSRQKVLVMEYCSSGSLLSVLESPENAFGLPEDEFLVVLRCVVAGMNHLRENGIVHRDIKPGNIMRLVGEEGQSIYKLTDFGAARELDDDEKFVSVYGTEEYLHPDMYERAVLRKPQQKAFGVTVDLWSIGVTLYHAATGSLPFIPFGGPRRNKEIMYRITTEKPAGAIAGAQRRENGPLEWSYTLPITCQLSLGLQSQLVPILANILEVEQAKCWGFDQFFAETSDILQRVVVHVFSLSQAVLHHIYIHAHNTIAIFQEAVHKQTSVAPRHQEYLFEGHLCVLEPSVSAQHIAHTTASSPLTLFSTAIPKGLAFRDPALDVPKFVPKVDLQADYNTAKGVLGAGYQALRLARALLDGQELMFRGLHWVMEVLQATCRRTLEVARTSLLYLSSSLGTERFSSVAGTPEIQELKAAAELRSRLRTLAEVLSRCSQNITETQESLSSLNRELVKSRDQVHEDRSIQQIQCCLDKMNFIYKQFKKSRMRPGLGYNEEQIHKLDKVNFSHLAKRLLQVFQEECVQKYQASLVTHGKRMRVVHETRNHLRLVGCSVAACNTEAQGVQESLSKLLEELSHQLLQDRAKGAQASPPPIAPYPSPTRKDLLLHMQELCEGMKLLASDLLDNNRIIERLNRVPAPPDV
Conditions: at 0.1 µM.

In assay [11] the target is T4, Inhibitor of nuclear factor kappa-B kinase subunit epsilon (Homo sapiens). To be noted: at 1 µM.
Assay [12] concerns the target T5, Serine/threonine-protein kinase Nek1 (Homo sapiens) (UniProt Q96PY6).
T5 sequence (whole entry): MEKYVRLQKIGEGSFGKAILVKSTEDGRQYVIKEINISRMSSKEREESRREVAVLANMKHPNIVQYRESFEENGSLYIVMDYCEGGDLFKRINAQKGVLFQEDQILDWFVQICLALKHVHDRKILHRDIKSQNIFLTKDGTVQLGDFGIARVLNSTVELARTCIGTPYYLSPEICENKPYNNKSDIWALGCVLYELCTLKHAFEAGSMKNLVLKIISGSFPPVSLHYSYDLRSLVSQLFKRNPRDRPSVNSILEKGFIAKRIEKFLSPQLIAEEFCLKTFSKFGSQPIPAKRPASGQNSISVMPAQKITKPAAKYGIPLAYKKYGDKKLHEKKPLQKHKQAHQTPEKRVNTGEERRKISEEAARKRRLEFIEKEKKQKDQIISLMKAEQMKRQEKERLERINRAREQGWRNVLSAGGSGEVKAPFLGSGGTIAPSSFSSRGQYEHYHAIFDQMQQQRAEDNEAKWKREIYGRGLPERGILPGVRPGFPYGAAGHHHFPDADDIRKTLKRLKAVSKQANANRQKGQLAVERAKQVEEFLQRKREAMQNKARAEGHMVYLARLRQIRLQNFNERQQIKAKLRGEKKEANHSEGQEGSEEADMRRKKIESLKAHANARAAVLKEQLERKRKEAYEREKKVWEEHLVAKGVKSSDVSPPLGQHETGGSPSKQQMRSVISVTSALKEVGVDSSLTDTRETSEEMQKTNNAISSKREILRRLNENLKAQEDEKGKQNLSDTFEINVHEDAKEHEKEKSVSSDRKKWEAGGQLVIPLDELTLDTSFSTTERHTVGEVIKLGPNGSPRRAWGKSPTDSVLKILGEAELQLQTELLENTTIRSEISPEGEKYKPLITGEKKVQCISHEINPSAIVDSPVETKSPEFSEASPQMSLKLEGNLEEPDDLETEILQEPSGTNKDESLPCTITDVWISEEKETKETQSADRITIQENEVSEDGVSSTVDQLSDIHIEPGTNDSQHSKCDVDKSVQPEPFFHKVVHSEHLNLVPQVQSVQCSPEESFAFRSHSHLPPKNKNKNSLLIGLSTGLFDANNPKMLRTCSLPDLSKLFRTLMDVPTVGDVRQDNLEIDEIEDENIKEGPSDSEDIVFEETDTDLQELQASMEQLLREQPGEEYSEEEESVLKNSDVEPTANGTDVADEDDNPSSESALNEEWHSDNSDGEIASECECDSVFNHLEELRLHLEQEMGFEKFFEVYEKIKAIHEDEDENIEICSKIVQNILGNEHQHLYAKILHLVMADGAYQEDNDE
Conditions: at 0.1 µM.

In assay [13] the target is T5, Serine/threonine-protein kinase Nek1 (Homo sapiens). To be noted: at 1 µM.
The target in assay [14] is T6, Serine/threonine-protein kinase Nek2 (Homo sapiens) (UniProt P51955).
T6 sequence (whole entry): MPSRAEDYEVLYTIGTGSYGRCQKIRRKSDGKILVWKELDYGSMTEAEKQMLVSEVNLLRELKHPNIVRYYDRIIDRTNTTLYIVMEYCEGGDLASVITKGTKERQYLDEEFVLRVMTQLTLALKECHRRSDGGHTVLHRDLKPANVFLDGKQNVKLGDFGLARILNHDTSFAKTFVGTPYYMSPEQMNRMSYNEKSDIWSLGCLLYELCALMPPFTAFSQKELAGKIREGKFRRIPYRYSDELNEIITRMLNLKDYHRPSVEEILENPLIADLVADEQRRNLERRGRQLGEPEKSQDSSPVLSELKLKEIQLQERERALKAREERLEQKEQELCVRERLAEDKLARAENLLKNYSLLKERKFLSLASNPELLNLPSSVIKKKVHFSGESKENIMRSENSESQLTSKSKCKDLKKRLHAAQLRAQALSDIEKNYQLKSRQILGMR
Conditions: at 0.1 µM.

Assay [15] has as its target T6, Serine/threonine-protein kinase Nek2 (Homo sapiens). To be noted: at 1 µM.
The target of assay [16] is Serine/threonine-protein kinase Nek6 (Homo sapiens) (UniProt Q9HC98). To be noted: at 0.1 µM.
Serine/threonine-protein kinase Nek6 (Homo sapiens), sequence (Q9HC98 whole entry): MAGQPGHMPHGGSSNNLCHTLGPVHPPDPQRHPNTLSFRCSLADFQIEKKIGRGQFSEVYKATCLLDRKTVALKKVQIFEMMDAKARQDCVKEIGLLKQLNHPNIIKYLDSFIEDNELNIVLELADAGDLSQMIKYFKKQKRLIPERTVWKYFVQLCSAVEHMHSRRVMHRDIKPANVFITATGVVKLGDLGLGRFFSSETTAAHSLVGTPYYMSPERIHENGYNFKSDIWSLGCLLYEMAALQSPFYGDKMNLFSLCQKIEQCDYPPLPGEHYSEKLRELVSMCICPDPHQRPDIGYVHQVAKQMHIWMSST
Assay [17] shares this target. Conditions: at 1 µM.
Assay [18] concerns the target Serine/threonine-protein kinase Nek7 (Homo sapiens) (UniProt Q8TDX7). To be noted: at 0.1 µM.
Assay [19] shares this target. To be noted: at 1 µM.
The target of assay [20] is T7, Serine/threonine-protein kinase Nek9 (Homo sapiens) (UniProt Q8TD19).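 Also: reported value is the mean percent inhibition of NEK9.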
T7 sequence (whole entry): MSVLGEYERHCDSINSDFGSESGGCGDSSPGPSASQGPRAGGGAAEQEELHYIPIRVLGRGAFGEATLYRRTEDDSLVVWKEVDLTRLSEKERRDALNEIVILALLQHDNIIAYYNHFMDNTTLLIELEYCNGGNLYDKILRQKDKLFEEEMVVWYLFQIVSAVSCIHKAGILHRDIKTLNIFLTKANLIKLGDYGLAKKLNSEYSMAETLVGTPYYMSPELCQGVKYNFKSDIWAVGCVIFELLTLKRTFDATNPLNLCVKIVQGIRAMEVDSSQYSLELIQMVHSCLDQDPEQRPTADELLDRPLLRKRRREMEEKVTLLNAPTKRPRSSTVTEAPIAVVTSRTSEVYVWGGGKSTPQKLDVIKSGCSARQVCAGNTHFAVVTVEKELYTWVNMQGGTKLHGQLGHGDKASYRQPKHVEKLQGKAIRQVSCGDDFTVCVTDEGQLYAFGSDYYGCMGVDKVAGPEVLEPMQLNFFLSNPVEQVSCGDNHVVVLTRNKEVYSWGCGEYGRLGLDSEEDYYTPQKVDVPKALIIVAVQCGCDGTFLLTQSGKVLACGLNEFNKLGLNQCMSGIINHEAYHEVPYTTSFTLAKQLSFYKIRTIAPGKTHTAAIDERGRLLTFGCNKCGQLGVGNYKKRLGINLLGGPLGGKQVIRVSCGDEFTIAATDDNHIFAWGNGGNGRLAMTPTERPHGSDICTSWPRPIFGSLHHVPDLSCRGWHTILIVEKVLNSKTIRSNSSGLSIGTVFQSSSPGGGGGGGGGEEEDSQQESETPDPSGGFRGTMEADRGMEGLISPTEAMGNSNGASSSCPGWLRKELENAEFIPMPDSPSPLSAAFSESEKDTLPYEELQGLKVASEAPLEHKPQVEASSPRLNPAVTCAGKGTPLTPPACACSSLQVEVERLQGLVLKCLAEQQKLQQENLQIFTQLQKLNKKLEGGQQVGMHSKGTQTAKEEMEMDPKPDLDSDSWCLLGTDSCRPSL
Conditions: at 0.1 µM.

Casein kinase II subunit alpha (Homo sapiens), sequence (P68400 whole entry, looked up): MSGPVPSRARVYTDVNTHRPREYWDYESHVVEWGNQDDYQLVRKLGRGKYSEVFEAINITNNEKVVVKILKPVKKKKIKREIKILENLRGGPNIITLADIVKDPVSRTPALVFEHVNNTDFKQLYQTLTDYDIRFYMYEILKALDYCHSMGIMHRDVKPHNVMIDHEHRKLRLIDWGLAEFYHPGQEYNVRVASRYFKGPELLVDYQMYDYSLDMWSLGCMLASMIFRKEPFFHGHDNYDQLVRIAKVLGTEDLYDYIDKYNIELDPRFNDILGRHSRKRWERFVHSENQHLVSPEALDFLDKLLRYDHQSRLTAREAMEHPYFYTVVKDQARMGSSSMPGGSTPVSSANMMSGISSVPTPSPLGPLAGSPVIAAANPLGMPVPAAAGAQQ
Serine/threonine-protein kinase Nek7 (Homo sapiens), sequence (Q8TDX7 whole entry, looked up): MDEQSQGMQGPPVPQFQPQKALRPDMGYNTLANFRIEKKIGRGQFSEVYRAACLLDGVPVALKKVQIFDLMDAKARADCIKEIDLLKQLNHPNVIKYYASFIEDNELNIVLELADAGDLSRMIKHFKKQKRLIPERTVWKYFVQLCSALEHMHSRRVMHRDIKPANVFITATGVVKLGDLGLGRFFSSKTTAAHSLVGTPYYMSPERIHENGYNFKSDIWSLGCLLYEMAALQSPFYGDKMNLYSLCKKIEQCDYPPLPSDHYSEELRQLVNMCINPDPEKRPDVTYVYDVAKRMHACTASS
Sphingosine kinase 1 (Homo sapiens), sequence (Q9NYA1 whole entry): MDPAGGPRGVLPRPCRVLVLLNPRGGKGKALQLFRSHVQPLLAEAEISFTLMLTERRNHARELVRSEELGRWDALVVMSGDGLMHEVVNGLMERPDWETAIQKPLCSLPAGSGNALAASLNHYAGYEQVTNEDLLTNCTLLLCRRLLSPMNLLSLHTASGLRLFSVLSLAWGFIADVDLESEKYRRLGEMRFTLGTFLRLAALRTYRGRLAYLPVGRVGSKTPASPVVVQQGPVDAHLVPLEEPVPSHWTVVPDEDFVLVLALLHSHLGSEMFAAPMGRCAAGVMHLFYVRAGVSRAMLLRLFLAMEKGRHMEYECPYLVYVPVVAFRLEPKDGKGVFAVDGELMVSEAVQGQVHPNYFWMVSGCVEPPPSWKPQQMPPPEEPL

As to `COc1cccc(-n2ncc3c(N/N=C/c4ccc(C(=O)NCCN(C)C)cc4)ncnc32)c1`, the inhibition – broadly, the drop in the measured response relative to a control, in per cent – in [1] is 0.56%; in assay [2], 0.23%; in assay [3] it was 1.39%; in assay [4], 31%; in assay [5], 62.2%; in assay [6] it was 1.29%. In addition, the inhibition in assay [7] is 4.43%; in assay [8], 1.09%; in assay [9], 0.86%; in [10], -1.79%; in assay [11], -5.84%; in [12], 2.06%. Besides, the inhibition came out at 7.24% in assay [13]; 0.16% in [14]; 1.98% in assay [15]; 1.11% in [16]; 0.35% in assay [17]; 3.99% in assay [18]. The inhibition in assay [19] is -1.23%; in assay [20], 5.54%.
